# In the library only some 1.7% were active in any assay of this set; here they are far more common.
# GLP-1R inv ag: inverse agonists of human GLP-1 receptor; P43220; HEK293 GLP-1R CRE-luciferase, luminescence, 24 h; GLP-1R form is constitutively active; Potency, µM (series often up to 38.3 µM), for inactives: at the top dose activity change, negative = inhibition, usual class: inhibitors; 410,000 compounds, 1.6% hits; AID 624417; further: on the % scale 0 is the no-effect control and ±100 the full control effect; nearly all actives have a fitted effect of over 55% in size
#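 Inverse agonists were sought by their lowering of basal cAMP reporter luciferase output in HEK293 cells stably carrying constitutively active human GLP-1R, after 24 h compound treatment.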
# PTHR1 ag: activates the human parathyroid hormone receptor PTHR1 | 410,000 compounds, 0.075% hits | AID 743266 | Potency, µM (series often up to 115 µM), for the others: top-dose activation, actives largely listed as activators | HEK293 GP2 PTHR1 cells, GloSensor cAMP luminescence, 1 h; further: nearly all actives have a fitted effect of over 55% in size
# Target sequence (Q03431 whole entry, looked up): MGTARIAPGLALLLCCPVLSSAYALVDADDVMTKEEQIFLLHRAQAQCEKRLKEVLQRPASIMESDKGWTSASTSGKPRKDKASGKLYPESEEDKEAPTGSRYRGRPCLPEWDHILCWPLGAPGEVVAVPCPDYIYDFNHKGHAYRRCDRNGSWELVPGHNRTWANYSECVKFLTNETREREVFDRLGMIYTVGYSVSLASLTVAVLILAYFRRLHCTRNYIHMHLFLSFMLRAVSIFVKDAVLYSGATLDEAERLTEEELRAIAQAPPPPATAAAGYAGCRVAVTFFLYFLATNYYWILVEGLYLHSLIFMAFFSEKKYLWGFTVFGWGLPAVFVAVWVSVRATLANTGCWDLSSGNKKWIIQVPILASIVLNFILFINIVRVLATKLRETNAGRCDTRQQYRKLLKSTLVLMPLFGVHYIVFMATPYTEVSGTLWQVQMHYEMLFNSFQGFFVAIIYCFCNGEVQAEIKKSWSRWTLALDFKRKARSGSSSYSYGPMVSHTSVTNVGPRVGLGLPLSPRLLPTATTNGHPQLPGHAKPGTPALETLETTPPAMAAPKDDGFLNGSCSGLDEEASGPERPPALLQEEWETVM
#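 HEK-293-derived GP2 cells expressing PTHR1 and a GloSensor cAMP reporter, 3,000/well, plated overnight, given luciferin plus IBMX (each 0.5 mM as added) for 1 h at 37 °C, then compound for 1 h at 37 °C. Luminescence was read after 15 min at room temperature.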
# GLP1R cytotox: cytotoxicity counter-screen for GLP-1 receptor inverse agonists | HEK293 cAMP-luciferase reporter cells, luminescence, 24 h | Potency, µM (doses to about 38.3 µM), inactives show at the top dose activity change, negative = inhibition, usual class: inhibitors | 410,000 compounds, 0.13% hits;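 further: loss of luciferase light is scored as toxicity; on the % scale 0 is the no-effect control and ±100 the full control effect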
#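 Quantitative HTS format, 1536 wells, 200 cells/uL seeded. Compounds: 23 nL, 24 h, 37 °C. Detection: luciferase reagent, luminescence at 12 min RT; decreased signal taken as cytotoxic.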
# GLP1R ag: GLP-1 receptor (human) agonism. AID 624172. 380,000 compounds, 0.007% hits. P43220. HEK293 GLP-1R CRE-luciferase, luminescence, 4-6 h; cells express a hypersensitive GLP-1R form. Potency, µM (top dose mostly 45.6 µM), for the others: at the top dose activation, usual class: activators; further: % of control where 0% means no effect
# * hit, by the source's call; i = inactive; ? = inconclusive; . = no result given; [ ] = dose if it differs, or a comment. The call rests on the fitted dose curve; in most records, active means well fitted curve in the direction sought with a large enough effect; inconclusive means small, poorly fitted or top-dose-only effect, or another doubt; inactive means no such curve, though single readings can be large; an effect the other way counts as inactive or inconclusive. Potency means the concentration at half of the fitted maximal effect.
SMILES,GLP-1R inv ag,PTHR1 ag,GLP1R cytotox,GLP1R ag
CCN(CC)CCNC(=O)c1ccc2c(c1NCCO)C(=O)c1ccccc1C2=O,?,-26.9%,5.01µM*,-6.6%
COc1ccccc1C(=O)Oc1c(Sc2ccccc2)c(C)nn1C(C)(C)C,-14.9%,i,-5.9%,.
COc1cc(OC)cc(C(=O)NCCOC23CC4CC(CC(C4)C2)C3)c1,10µM*,i,0.5%,5.9%
O=C(C[C@H]1C(=O)N(CCc2ccccc2)C[C@@H]1Cc1ccccc1)Nc1ccc(Br)cc1,7.94µM*,-51.5%,-24.3%,-5.9%
CCN(CC)CCCNc1ncnc2scc(-c3ccc(F)cc3)c12,7.08µM*,-9.0%,-8.5%,-12.9%
CC(C)c1ccc(NC(=O)CSc2nc(=O)n(Cc3ccccn3)c3c2CCC3)cc1,-13.3%,i,-12.1%,.
O=C(CCCn1c(=O)c2cccn2c2ccccc21)NCCc1ccc(Cl)cc1,-7.6%,-33.0%,-5.7%,.
COc1ccc(CNC(=O)C2CCN(C(=O)c3csc(Nc4ccc(C)cc4)n3)CC2)cc1,7.94µM*,-81.1%,-6.3%,15.4%
O=C(NC(=S)NC1CCCCC1)c1ccccc1,?,-7.7%,?,1.1%
CC(C)(C)c1csc(NC(=O)c2ccncc2)n1,25.5%,-32.6%,7.2%,1.9%
Cc1cc(N2CCN(C)CC2)nc(-c2ccccc2O)n1,3.98µM*,i,0.0%,15.0%
COc1ccc(C(C(=O)Nc2ccc(C(C)C)cc2)N(C)C(=O)Cc2cccs2)cc1 (centres undefined),3.16µM*,-31.2%,-11.1%,.
O=C(NCCc1ccccc1)c1oc2ccccc2c1COc1ccccc1,3.16µM*,-6.3%,16.3%,12.0%
CCCn1c(N2CCN(Cc3ccc(Cl)cc3)CC2)nc2ccccc21,11.2µM*,-36.2%,?,-6.2%
CCN1CCCC1CNC(=O)c1ccc(Sc2ccccc2Cl)c([N+](=O)[O-])c1 (centres undefined),3.16µM*,i,-28.1%,7.0%
O=C(NC(=S)Nc1ccccn1)c1ccccc1,10µM*,-61.0%,?,-7.2%
CC(C)CNC1=C(C(=S)Nc2ccccc2)C(=O)CC(C)(C)C1,3.98µM*,-22.5%,56.1%,18.3%
COc1ccccc1NC(=O)C1=C(C)Nc2nc3ccccc3n2C1c1ccccc1Cl (centres undefined),9.5%,-14.2%,3.9%,1.1%
Cc1ccc(C2c3[nH]c4ccccc4c3CCN2C(=O)CCC2CCCC2)cc1 (centres undefined),10µM*,-4.6%,3.2%,.
CCOc1ccc(CCN2C(=S)N([C@@H](CC(C)C)CN3CCCC3CN3C(=S)NC[C@@H]3Cc3ccc(O)cc3)C[C@@H]2CC(C)C)cc1 (some centres undefined),10µM*,i,-4.5%,8.7%
CCOC(=O)C1CCCN(C(=O)COc2ccc(C(=O)c3ccccc3)cc2)C1 (centres undefined),1.58µM*,i,-9.1%,9.0%
O=C(CSc1nc(=O)[nH]c2c1CCCC2)NCc1ccc(Cl)cc1,8.8%,i,7.1%,.
COc1ccc(-c2cc3c(=O)n(CC(=O)NCCCN4CCC(Cc5ccccc5)CC4)ncn3n2)cc1,2.24µM*,-52.9%,-0.8%,-0.1%
O=C(CC1NCCNC1=O)Nc1ccccc1F (centres undefined),16.7%,-23.3%,3.6%,-0.8%
CSc1ccc(CN(C)C(=O)C23CC4CC(CC(Cl)(C4)C2)C3)cc1,10µM*,-17.9%,-2.9%,31.6%
SMILES,GLP-1R inv ag,PTHR1 ag,GLP1R cytotox,GLP1R ag
CCN(C(=O)c1ccc2c(c1)N(Cc1cccc(Cl)c1)C(=O)c1ccccc1S2=O)c1ccccc1 (centres undefined),10µM*,i,-27.1%,.
CCCCC(=O)OC1=C(C(=O)c2ccccc2)N(CCC)S(=O)(=O)c2ccccc21,11.2µM*,-3.8%,-24.6%,.
CC(C)Cc1ccc(CN2CCCC(NC(=O)c3ccoc3)C2)cc1 (centres undefined),8.91µM*,-18.8%,?,2.9%
COc1ccc(-c2cccc([C@H]3[C@@H]4C=CC[C@@H](C)[C@@H]4C(=O)N3Cc3ccccc3)c2)cc1,?,-3.9%,-8.2%,-1.3%
CCCCN1C(=O)C(=O)NC[C@H]1Cc1cccc2ccccc12,3.5%,-10.5%,-7.7%,5.3%
O=C(Cn1ncc(Cl)c(Cl)c1=O)c1ccc(Cl)cc1,-82.3%,-18.1%,10µM*,-17.4%
CCCNC(=O)C1(C)CCCN(Cc2cccc3ccccc23)C1 (centres undefined),10µM*,i,-8.0%,7.9%
Cc1cc(C(=O)COC(=O)c2ccc(O)cc2)c(C)n1CCc1ccc(F)cc1,?,-41.2%,-15.1%,7.9%
S=C(NC1CCCCC1)NN(c1ccccc1)c1ccccc1,10µM*,-6.4%,?,-2.5%
CC(=O)c1ccc(NC(=O)c2nc(-c3ccccc3)n(-c3ccccc3Cl)n2)cc1,?,-12.3%,-2.6%,.
C=C(C)COc1ccc(-c2ncnc(C(F)(F)F)c2-c2ccc(OC)cc2)c(O)c1,7.94µM*,-10.4%,1.6%,18.4%
CCC(C(=O)Nc1ccc(C(C)=O)cc1)n1c(C)c2cnn(-c3ccccc3)c(=O)c2c1C (centres undefined),-4.8%,i,-4.9%,.
COC(=O)c1cnn(-c2nc(OC)cc(OC)n2)c1C,-0.9%,-20.0%,6.8%,-0.5%
COC(=O)c1ccc(NC(=O)N2CCc3c([nH]c4ccccc34)C2c2ccc(C)cc2)cc1 (centres undefined),4.47µM*,?,-16.6%,.
CCc1ccccc1N(CC)C(=O)c1cc2c(s1)-c1ccccc1SC2,?,i,-4.5%,.
COc1cccc(NC(=O)Cc2csc(NC(=O)Nc3ccccc3OC)n2)c1,10µM*,-4.7%,?,-0.9%
O=C(Nc1ccccc1)C(=O)Nc1ccccn1,?,-80.5%[57.5 µM],0.5%,-0.5%
O=[N+]([O-])c1cccc(C2NCC(c3ccccc3Cl)c3c2[nH]c2ccccc32)c1 (centres undefined),?,-13.2%,-2.7%[7.66 µM],-4.8%
O=C(CSc1nc(-c2ccccc2)c(-c2ccccc2)o1)N1CCCCC1,11.2µM*,-31.2%,1.8%,-0.5%
CCOc1ccccc1N1CCN(c2nc3ccccc3nc2C(C#N)C(=O)OC(C)C)CC1 (centres undefined),5.01µM*,-10.3%,-10.4%,2.4%
COc1ccc(CCNC(=O)CCCn2nc(C)c3sc4ccccc4c3c2=O)c(OC)c1,-1.3%,2.0%,0.0%,.

# Screens: PubChem BioAssay, National Center for Advancing Translational Sciences (NCATS)
